The list is not random: actives were taken first. Their share in the collection is about 12%.
JMJD2A Tudor inh – JMJD2A Tudor domain (human) inhibition; O75164; 4.4% of 390,000 active; Potency, µM (top dose mostly 114 µM), hits mostly inhibitors; AlphaScreen JMJD2A-Tudor / H3K4me3 peptide binding; AID 504339; note: nearly all actives have a fitted effect of over 50% in size
G9a block – G9a (human) methyltransferase inhibition | Q96KQ7 | G9a H3K9 monomethylation, AlphaScreen, 2 h | Potency, µM (titrated, usually from 102 µM), most hits filed as inhibitors | 8.8% of 350,000 active; note: nearly all actives have a fitted effect of over 75% in size
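Step 1: enzyme (final 20 nM) with compound, 15 min RT. Step 2: substrate peptide 500 nM and SAM 20 uM, 2 h RT. Step 3: anti-H3K9me1 antibody and AlphaScreen beads, 10 min, then plate read.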
PLK1 PBD block – inhibitors of human PLK1 polo-box domain binding. Potency, µM, most hits filed as inhibitors. 2.8% of 360,000 active. P53350. Plk1 PBD binding of FITC phosphopeptide, fluorescence polarization; note: series mostly up to about 57 µM; nearly all actives have a fitted effect of over 65% in size
Target sequence (P53350 whole entry, looked up, the tested form may be a part): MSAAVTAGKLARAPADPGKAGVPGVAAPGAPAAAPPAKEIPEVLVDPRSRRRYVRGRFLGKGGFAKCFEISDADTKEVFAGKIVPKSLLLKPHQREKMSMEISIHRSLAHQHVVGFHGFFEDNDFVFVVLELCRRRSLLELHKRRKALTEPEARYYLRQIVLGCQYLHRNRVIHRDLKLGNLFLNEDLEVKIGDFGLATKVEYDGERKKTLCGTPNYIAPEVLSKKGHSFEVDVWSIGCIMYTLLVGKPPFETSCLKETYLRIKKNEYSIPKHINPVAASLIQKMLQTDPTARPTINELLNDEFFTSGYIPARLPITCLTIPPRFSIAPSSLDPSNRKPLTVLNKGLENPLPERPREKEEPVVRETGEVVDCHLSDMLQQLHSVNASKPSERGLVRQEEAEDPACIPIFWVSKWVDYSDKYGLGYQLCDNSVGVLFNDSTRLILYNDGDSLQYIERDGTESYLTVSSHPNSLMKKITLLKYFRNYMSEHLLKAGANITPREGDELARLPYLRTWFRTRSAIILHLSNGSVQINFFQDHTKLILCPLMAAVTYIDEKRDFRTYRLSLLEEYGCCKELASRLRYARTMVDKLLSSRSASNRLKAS
Sfp PPTase inh – inhibitors of Bacillus subtilis Sfp phosphopantetheinyl transferase; Q9F4F7; Biochemical Sfp PPTase activity, qHTS; Potency, µM, hits mostly inhibitors; 3.5% of 310,000 active; AID 1490;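 note: the enzyme is Sfp with the accession as filed and its product quenches rhodamine fluorescence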
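Sfp 15 nM + cpd, 15 min RT; start w/ rhodamine-CoA 5 uM, BHQ-2-YbbR 12.5 uM (final); 50 mM Hepes pH 7.6, 10 mM MgCl2, 0.01% NP-40, 0.01% BSA; read 525/598 nm at 0 and 30 min.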
HP1b chromo inh – inhibitors of HP1-beta chromodomain binding to methylated histone tails. P83916. AlphaScreen HP1-beta / biotin-H3K9me3 peptide binding. Potency, µM (doses to about 114 µM), most hits filed as inhibitors. 0.56% of 390,000 active; note: nearly all actives have a fitted effect of over 70% in size
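Compound inhibition of the preformed complex between 50 nM HP1-beta and 50 nM biotinylated H3K9me3 peptide was read by AlphaScreen. Buffer was PBS pH 7.4 with 0.01% Tween-20. Incubations ran 30 min at room temperature, with 10 ug/mL donor/acceptor beads.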
BAZ2B block – blocks human BAZ2B. Q9UIF8. AlphaScreen BAZ2B-H3K14Ac peptide displacement. Potency, µM (doses to about 114 µM), most hits filed as inhibitors. 4.4% of 360,000 active. AID 504333; note: nearly all actives have a fitted effect of over 60% in size
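AlphaScreen displacement of biotin-H3(5-23)K14Ac peptide (50 nM final) from BAZ2B (50 nM final) in PBS pH 7.4, 0.01% Tween-20; complex preformed 30 min RT, then compounds (top 110 uM) 30 min RT, beads 20 min dark.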
Numbers stand for hits; i = inactive; ? = inconclusive; nt = no result shown; [ ] = remark or other dose. Calls come from the whole dose curve; as a rule, active = well fitted curve in the direction sought with a large enough effect; inconclusive = small, poorly fitted or top-dose-only effect, or another doubt; inactive = no such curve, though single readings can be large; an effect the other way counts as inactive or inconclusive.

SMILES	JMJD2A Tudor inh	G9a block	PLK1 PBD block	Sfp PPTase inh	HP1b chromo inh	BAZ2B block
Cc1oc(-c2ccccc2)cc1C(N)=O	i	i	i	i	i	?
COc1ccc(NC(=O)N2CCCC3(CCN(C(=O)c4csnn4)CC3)C2)cc1	nt	i[12.7 µM]	nt	i	nt	nt
CC1=NN(c2ccccc2)C(=O)/C1=C/c1cccc(C)c1	i	50µM	2.1µM	i	i	?
CCC1=C2CC[C@H]3C(=O)N(CC(=O)OC)C(=O)[C@H]3[C@H]2[C@@]2(C)C(=O)N(CC3CC3)C(=O)N2C1=O	nt	nt	nt	50µM	nt	nt
COc1cc2ncnc(NCc3cccc(F)c3F)c2cc1OC	i	45µM	i	i	i	i
C[C@H]1COC(=O)[C@H]2CCCN2C(=O)[C@@H](C)COC(=O)[C@H](Cc2ccccc2)NC1=O	nt	nt	nt	i	nt	nt
COc1cc(-c2c(C#N)c(N)nc3c2CCCC3)ccc1O	i[11.4 µM]	i	3.36µM	i	i	i
Cc1ccc(-n2c(CNc3cccc(Cl)c3)n[nH]c2=S)cc1	i	4.5µM	i	i	i	i
Cc1ccc(-c2nc3ccc([N+](=O)[O-])cc3[nH]2)cc1	i	?	i	i	i	i
Cc1[nH]c2ccccc2c1NC(=O)CN1CCN(Cc2ccc3c(c2)OCO3)CC1	nt	56.2µM	nt	i	nt	i
COc1ccc2[nH]c3c(=O)n(Cc4ccc(C(=O)N5CCCC5)cc4)c(=S)[nH]c3c2c1	6.3µM	7.9µM	24µM	i	?	i
Cc1ccc(S(=O)(=O)N2CC=C(c3c(C)n(CC(=O)N4CCCC4)c4ccccc34)CC2)cc1C	i	i	nt	nt	i	i
COc1ccc(/C=C2\CCC/C(=C\C=N\N(C)C)C2=O)cc1	31.6µM	?	i	i	?	31.6µM
CCC1CCCCN1CCCNC(=O)CSc1nc2nc(C)c(Cc3ccc(C)cc3)c(C)n2n1 (stereo not drawn)	i	i	i	i	i	i
CC1CCC2(CC1)NC(=S)N(C(C)(C)C)N2 (stereo not drawn)	?	7.1µM	i	35µM	i	i
CCOC(=O)c1cc(CC)sc1NC(=O)c1cc([N+](=O)[O-])ccc1N1CCOCC1	i	11µM	?	i	i	i
CCc1ccccc1NC(=S)N1CCN(c2ccccn2)CC1	i	i	i	i	i	i
CCN(CC)C(=O)CSc1nc2sc3c(c2c(=O)n1CCOC)CCC3	i	nt	i	i	i	i
CC(OC(=O)c1ccc2c(c1)NC(=O)CS2)C(=O)c1ccc(F)cc1 (stereo not drawn)	i	nt	i	nt	i	nt
O=C(CSc1nnc(-c2ccncc2)o1)NCc1ccccc1	i	i	i	i	i	i
COC(=O)N1C(C)=Cc2ccccc2C1C/C(C)=C/C(C)=O (stereo not drawn)	nt	nt	nt	i	nt	nt
CCCS(=O)(=O)N1CCN(Cc2ccccc2OCC)CC1	2.8µM	?	i	i	?	?
Clc1ccc(Nc2ncnc3ccc(Br)cc23)cc1	i	i	i	i	i	i
CC(C)(C)OC(=O)Cc1nnc(C(C(=O)OCc2ccccc2)c2ccccc2)o1 (stereo not drawn)	i	nt	nt	nt	nt	nt
Cc1c(O)ccc(C(=O)CN2CCN(Cc3ccccc3)CC2)c1O	i	79µM	i	i	i	i
SMILES	JMJD2A Tudor inh	G9a block	PLK1 PBD block	Sfp PPTase inh	HP1b chromo inh	BAZ2B block
COC(=O)c1cc2sc(Cl)cc2n1Cc1c(C)cc(C)cc1C	i	i	nt	nt	i	i
CCOc1ccc(CNCCCSc2nnnn2C)cc1OC	i	i	nt	nt	i	i
Cc1nn(CC(=O)NCc2ccc(F)cc2)c2ccccc12	i	i	nt	nt	i	i
Cc1nc2cc(N3CCCCC3)c(NC(=O)c3ccncc3)cc2c(=O)n1Cc1ccccc1	i	i	i	i	i	i
COc1ccc(NC(C)C(=O)Nc2ccc(C(C)(C)C)cc2)cc1Cl (stereo not drawn)	?	?	i	i	i	45µM
CCN(CC)c1ccc(NC(=O)C2CCCN(S(=O)(=O)c3cccnc3)C2)c(C)c1 (stereo not drawn)	?	20µM	i	i	i	i
O=[N+]([O-])c1ccc(N2CCN(CCOCCO)CC2)c([N+](=O)[O-])c1	7.9µM	nt	i	i	?	32µM
Cc1ccc(N/N=C/c2ccc3c(c2)OCCO3)cc1Cl	?	8.9µM	i	i	?	i
CC(C)C[C@H](NC(=O)CCn1nnc2ccccc2c1=O)C(=O)O	?	i	18.9µM	i	i	i
CN(C)CCN(C(=O)C1CCN(S(=O)(=O)c2cccs2)CC1)c1nc2ccc(F)cc2s1	?	28.2µM	i	nt	i	?
CC(C)(C)C(=O)/C(=C\c1ccc([N+](=O)[O-])cc1)n1cncn1	nt	?	nt	14.1µM	nt	i
COc1ccc(N2CCC(CNC(=S)Nc3cccc(OC)c3)C2)cc1 (stereo not drawn)	nt	?	nt	i	nt	15.8µM
CC(=O)c1nn(-c2ccc(Cl)cc2)c(=O)[nH]c1=O	i	i	i	i	i	i
Cn1c(SCc2cccc(F)c2)nc2c([nH]c3ccccc32)c1=O	i	i	nt	nt	i	i
Fc1ccccc1N=C1NN=C(c2ccccc2)CS1	i	?	i	?	i	i
O=C(O)CC/C(=C\c1ccc(Cl)c([N+](=O)[O-])c1)c1nc2ccccc2s1	i	i	i	i	i	i
COc1ccc(C2c3c(n(C)c4ccccc34)C(=O)N2CC(=O)Nc2ccccc2Cl)cc1 (stereo not drawn)	i	i	nt	nt	i	i
O=C1CC(c2ccccc2)CC(O)=C1C=Nc1ccccc1 (stereo not drawn)	?	i	24µM	i	i	i
O=NN(CCCl)C(=O)NC1CCCCC1	nt	i[12.7 µM]	nt	i	nt	nt
CCN(CC)c1ccc(NC(=O)CCNS(=O)(=O)c2ccc3c(c2)CCC(=O)N3)c(C)c1	?	39.8µM	i	i	?	35.5µM
C(=N\Nc1nc2ccccc2[nH]1)/c1c[nH]c2ccccc12	44.7µM	i	i	?	?	44.7µM
O=C1CNC(=O)/C1=C/c1ccc(Br)cc1	i	nt	7.5µM	i	i	i
O=C(CCN1CCOCC1)c1ccc(Cl)cc1	?	11.2µM	21.2µM	i	i	i
